# Results filed as inconclusive are left out. Entries that show only a call come without a potency. Activity calls are given as the source filed them. Calls follow the shape of the dose curve; as a rule, active = well fitted inhibition curve with a large enough effect; inconclusive = small, poorly fitted or top-dose-only effect; inactive = no such curve, though single readings can be large or run the other way.
# Target: N-terminal Xaa-Pro-Lys N-methyltransferase 1 (Homo sapiens) (UniProt Q9BV86)
# Sequence (Q9BV86 whole entry, looked up): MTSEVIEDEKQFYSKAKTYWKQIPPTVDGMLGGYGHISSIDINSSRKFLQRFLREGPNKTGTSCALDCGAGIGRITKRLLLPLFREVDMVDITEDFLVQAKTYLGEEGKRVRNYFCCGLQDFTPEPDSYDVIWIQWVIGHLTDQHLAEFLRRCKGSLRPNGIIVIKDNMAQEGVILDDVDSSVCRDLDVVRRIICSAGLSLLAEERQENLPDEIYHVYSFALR
# Experiment: qHTS Assay for Inhibitors of N-terminal methyltransferase 1 (NTMT1): MTaseGlo Confirmatory Screen, Round 2
# Conditions: NTMT1 enzyme, MTase-Glo SAH luminescence; series mostly up to 57.4 µM
# Outline: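 Luminescent MTase-Glo readout of SAH formed in 30 min at RT by 125 nM NTMT1, 100 µM SAM and 1 µM SPKRIA substrate, after ~15 min compound preincubation. Percent inhibition versus no-enzyme and DMSO controls was Hill-fitted.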
# Potency is read from the fitted curve at half-maximal effect.
row,Structure (SMILES),Potency
1,O=Nc1ccc2oc(=O)ccc2c1,inactive
2,N#C/C(=C\c1ccc(O)c(O)c1)C(=O)c1ccc(O)c(O)c1,inactive
3,Nc1nc(F)nc2c1ncn2[C@@H]1O[C@H](CO)[C@@H](O)[C@@H]1O,inactive
4,CN(C)[C@@H]1C(=O)C(C(N)=O)=C(O)[C@@]2(O)C(=O)C3=C(O)c4c(O)ccc(Cl)c4[C@@H](O)[C@H]3C[C@@H]12,inactive
5,O=[N+]([O-])c1ccc(CNc2nc(NCc3cccc(C(F)(F)F)c3)nc3nc[nH]c23)cc1,inactive
6,CC(CN1c2ccccc2Sc2ccccc21)N(C)C (stereo unspecified),inactive
7,Nc1ncnc2c1ncn2[C@@H]1O[C@H](CO)[C@@H](O)[C@H]1O,inactive
8,COc1ccccc1N1CCN(CCN2C(=O)CC3(CCCC3)CC2=O)CC1,inactive
9,Clc1nccc2c1ccc1ccccc12,inactive
10,CSc1nc(N)c2ncn([C@@H]3O[C@H](COP(=O)(O)OP(=O)(O)O)C(O)[C@H]3O)c2n1 (stereo partly specified),20 µM (active)
11,Nc1nc(Cl)nc2c1ncn2[C@@H]1O[C@H](COP(=O)(O)OP(=O)(O)OP(=O)(O)O)[C@@H](O)[C@H]1O,inactive
12,CC[C@H](C)n1cc(C)c2c(C(=O)NCc3c(C)cc(C)[nH]c3=O)cc(-c3ccc(N4CCNCC4)nc3)cc21,inactive
13,C=CCN1CCc2c(cc(O)c(O)c2Cl)C(c2ccccc2)C1 (stereo unspecified),inactive
14,O=c1cc(-c2ccccc2)oc2c(O)c(O)ccc12,inactive
15,N=c1c[n+](N2CCOCC2)[n-]o1,inactive
16,CCC(CC)n1ccc2c(C(=O)NCc3c(C)cc(C)[nH]c3=O)cc(C#N)cc21,inactive
17,Nc1ncnc2c1ncn2[C@H]1O[C@@H](CNS(=O)(=O)NC(=O)c2cccc(-c3noc(-c4ccccc4F)n3)c2)[C@H](O)[C@@H]1O,2 µM (active)
18,Oc1ccc(O)cc1,inactive

row,Structure (SMILES),Potency
1,O=[N+]([O-])c1ccc(-c2nc(-c3ccc(F)cc3)c(-c3ccncc3)[nH]2)cc1,inactive
2,O=c1ccc2ccc(O)c(O)c2o1,inactive
3,Nc1ncnc2c1ncn2[C@@H]1O[C@H](COP(=O)(O)OP(=O)(O)OC[C@H]2OC(O)[C@H](O)[C@@H]2O)[C@@H](O)[C@H]1O (stereo partly specified),inactive
4,CN(C)CCCc1cc(C(=O)Nc2ccc(-c3ccncc3)cc2)ccc1O,inactive
5,OC[C@H]1O[C@@H](n2cnc3c(NCc4ccco4)ncnc32)[C@H](O)[C@@H]1O,inactive
6,N#C/C(=C\c1ccc(O)c(O)c1)C(=O)NCCc1ccccc1,inactive
7,CCn1nc(C(=O)O)c(=O)c2cc3c(cc21)OCO3,inactive
8,Brc1c(Br)c(Br)c2[nH]cnc2c1Br,inactive
9,COc1cc(/C=C(\C#N)C(=O)c2ccc(O)c(O)c2)cc(I)c1O,inactive
10,c1ccc(CN2CCC3(CCCc4ccccc43)CC2)cc1,inactive
11,CNCCc1cnc(CCC(c2ccccc2)c2ccccc2)[nH]1,inactive
12,Nc1nc(Cl)nc2c1ncn2[C@@H]1O[C@H](CO)[C@@H](O)[C@@H]1F,inactive
13,NC(Cc1c[nH]c2ccc(O)cc12)C(=O)O (stereo unspecified),inactive
14,Nc1ccc(CCNc2ncnc3c2ncn3C2OC(CO)C(O)C2O)cc1 (stereo unspecified),inactive
15,N#CC(C#N)=C(N)/C(C#N)=C/c1ccc(O)cc1,inactive
16,Cc1ccc(O)c(N=Nc2ccccc2)n1,14.1 µM (active)
17,Nc1nc(=S)c2ncn([C@@H]3O[C@H](CO)[C@@H](O)[C@H]3O)c2[nH]1,inactive
18,CCC(=O)c1ccc2c(c1)N(CCCN(C)C)c1ccccc1S2,inactive

# Source: PubChem BioAssay AID1347147 (National Center for Advancing Translational Sciences (NCATS), 2019)
